Measured values taken from PubChem BioAssay (NCI).
The panel holds about 83,000 compounds, 20% with a hit somewhere; the sample as a whole holds those more often.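 Results are percent growth after 48 hours of single-concentration exposure. 100 means growth as in untreated cells, lower positive values show inhibition; negative values down to -100 show cell death.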 The source made the active and inactive calls. Rule for the calls: active = growth percent below 10; inactive = the rest.

What was measured:
Test in all cases: NCI-60 one-dose screen, 48 h (100 = growth as untreated, 0 = no growth, -100 = all killed)
Conditions in all cases: 10 µM unless noted
OVCAR-8 ovarian = system: OVCAR-8 ovarian
OVCAR-5 ovarian = system: OVCAR-5 ovarian
OVCAR-4 ovarian = system: OVCAR-4 ovarian
SK-OV-3 ovarian = system: SK-OV-3 ovarian
IGROV1 ovarian = system: IGROV1 ovarian
OVCAR-3 ovarian = system: OVCAR-3 ovarian
NCI/ADR-RES ovarian = system: NCI/ADR-RES ovarian
T-47D breast = system: T-47D breast
BT-549 breast = system: BT-549 breast
MDA-MB-435 melanoma = system: MDA-MB-435 melanoma
SW-620 colon = system: SW-620 colon
MCF7 breast = system: MCF7 breast
HCT-116 colon = system: HCT-116 colon
KM12 colon = system: KM12 colon
HS 578T breast = system: HS 578T breast
HCC-2998 colon = system: HCC-2998 colon

Measured: growth

NC(N)=NN=C(c1ccccc1)c1ccccc1
active: SK-OV-3 ovarian 5.22% | MDA-MB-435 melanoma -23.8%
inactive: OVCAR-8 ovarian 40% | OVCAR-5 ovarian 79.3% | OVCAR-4 ovarian 71% | IGROV1 ovarian 48.1% | OVCAR-3 ovarian 21.3% | NCI/ADR-RES ovarian 59.3% | T-47D breast 12.2% | BT-549 breast 44.1% | SW-620 colon 28.1% | MCF7 breast 16.3% | HCT-116 colon 29% | KM12 colon 32.5%

O=C(N/N=C/C=C/c1ccc([N+](=O)[O-])o1)c1cc2ccccc2cc1O
active: OVCAR-8 ovarian 0.564% | OVCAR-5 ovarian -1.58% | OVCAR-4 ovarian -100% | SK-OV-3 ovarian -13.5% | IGROV1 ovarian -62.6% | OVCAR-3 ovarian -54.8% | HS 578T breast -4.48% | NCI/ADR-RES ovarian 0.815% | T-47D breast -65.5% | BT-549 breast -9.91% | MDA-MB-435 melanoma -24.2% | SW-620 colon -75.6% | MCF7 breast -61.3% | HCT-116 colon -92.8% | HCC-2998 colon -100% | KM12 colon -67.3%

COc1ccc(/C=N/C2=C(C#N)C(c3ccc(OC)cc3)c3ccc4ccccc4c3O2)cc1 (stereo not given)
active: MDA-MB-435 melanoma -10.9%
inactive: OVCAR-8 ovarian 84.7% | OVCAR-5 ovarian 104% | OVCAR-4 ovarian 85.4% | SK-OV-3 ovarian 77.6% | IGROV1 ovarian 56.2% | OVCAR-3 ovarian 78.9% | HS 578T breast 84.2% | T-47D breast 73.6% | BT-549 breast 84% | SW-620 colon 43.3% | MCF7 breast 34.4% | HCT-116 colon 71.7% | HCC-2998 colon 97.4% | KM12 colon 59.4%

O=c1c2cc(F)ccc2sc2c(NCCCN3CCCC3)nc3ccccc3c12
inactive: OVCAR-8 ovarian 55.6% | OVCAR-5 ovarian 70.3% | OVCAR-4 ovarian 48.7% | SK-OV-3 ovarian 88.9% | IGROV1 ovarian 15.1% | OVCAR-3 ovarian 29.3% | HS 578T breast 43.8% | NCI/ADR-RES ovarian 67.5% | T-47D breast 64.6% | MDA-MB-435 melanoma 20.6% | SW-620 colon 20.4% | HCT-116 colon 24.2% | HCC-2998 colon 22.1% | KM12 colon 27.7%
active: MCF7 breast -24.8%

COc1ccc2c(c1)[nH]c(=O)c1c3cccnc3cn21
inactive: SK-OV-3 ovarian 11.9% | IGROV1 ovarian 20.2% | OVCAR-3 ovarian 23.8% | HS 578T breast 49.6% | T-47D breast 60.2% | BT-549 breast 45.6% | SW-620 colon 20% | MCF7 breast 20.5% | HCT-116 colon 15.2% | HCC-2998 colon 21.5% | KM12 colon 14.5%
active: OVCAR-8 ovarian 8.08% | NCI/ADR-RES ovarian 0.176% | MDA-MB-435 melanoma -6.86%

Cc1ccc(NS(=O)(=O)c2ccc3c(c2)C2OCCC2C(c2ccc(C(=O)C(C)C)cc2)N3)cc1C (stereo not given)
inactive: OVCAR-8 ovarian 58.1% | OVCAR-5 ovarian 60.6% | OVCAR-4 ovarian 34.6% | SK-OV-3 ovarian 59.3% | IGROV1 ovarian 56.9% | OVCAR-3 ovarian 59.6% | HS 578T breast 81.7% | NCI/ADR-RES ovarian 41.9% | T-47D breast 24.3% | MDA-MB-435 melanoma 36.3% | SW-620 colon 51.4% | MCF7 breast 17.6% | HCT-116 colon 30.4% | HCC-2998 colon 62.2% | KM12 colon 36.5%

COc1nc(N(C)O)nc(N(C)O)n1
active: OVCAR-3 ovarian 9.27% | HCT-116 colon 7.23% | HCC-2998 colon 9.13%
inactive: OVCAR-8 ovarian 27.1% | OVCAR-5 ovarian 53.6% | OVCAR-4 ovarian 33.3% | SK-OV-3 ovarian 32% | IGROV1 ovarian 54.7% | NCI/ADR-RES ovarian 14.9% | T-47D breast 30.3% | BT-549 breast 12.4% | MDA-MB-435 melanoma 49.8% | SW-620 colon 34.6% | MCF7 breast 15% | KM12 colon 24.5%

CC(=O)N1C(=S)NC(=O)C1Cn1c(-c2ccccc2)nc2ccccc21 (stereo not given)
inactive: OVCAR-8 ovarian 102% | OVCAR-5 ovarian 103% | OVCAR-4 ovarian 102% | SK-OV-3 ovarian 94.3% | IGROV1 ovarian 92.5% | OVCAR-3 ovarian 101% | HS 578T breast 96% | NCI/ADR-RES ovarian 102% | T-47D breast 95.3% | BT-549 breast 109% | MDA-MB-435 melanoma 100% | SW-620 colon 103% | MCF7 breast 88.7% | HCT-116 colon 90.2% | HCC-2998 colon 110% | KM12 colon 100%

CC(C)Sc1nc(NNC(N)=S)c(C#N)c(-c2ccc(F)cc2)n1
inactive: OVCAR-8 ovarian 97.4% | OVCAR-5 ovarian 88.3% | OVCAR-4 ovarian 102% | SK-OV-3 ovarian 83.9% | IGROV1 ovarian 97.1% | OVCAR-3 ovarian 113% | HS 578T breast 101% | T-47D breast 83.2% | BT-549 breast 104% | MDA-MB-435 melanoma 108% | SW-620 colon 106% | MCF7 breast 99.1% | HCT-116 colon 94.6% | HCC-2998 colon 101% | KM12 colon 99%

O=c1ccn2nc3ccccc3c2[nH]1
inactive: OVCAR-8 ovarian 114% | OVCAR-5 ovarian 79.2% | OVCAR-4 ovarian 111% | SK-OV-3 ovarian 99.4% | IGROV1 ovarian 110% | OVCAR-3 ovarian 117% | HS 578T breast 134% | NCI/ADR-RES ovarian 60.1% | T-47D breast 95% | BT-549 breast 98.2% | MDA-MB-435 melanoma 118% | SW-620 colon 114% | MCF7 breast 107% | HCT-116 colon 103% | KM12 colon 112%

c1ccc(-c2nc([P+](c3ccccc3)(c3ccccc3)c3ccccc3)c(N3CCOCC3)o2)cc1
inactive: OVCAR-5 ovarian 11.1% | OVCAR-4 ovarian 11.4% | IGROV1 ovarian 16.7% | OVCAR-3 ovarian 11% | HS 578T breast 24.9% | NCI/ADR-RES ovarian 92.8% | SW-620 colon 14.4% | HCC-2998 colon 26.5%
active: OVCAR-8 ovarian 1.55% | T-47D breast -3.03% | BT-549 breast -5.41% | MDA-MB-435 melanoma -1.04% | MCF7 breast 2.94% | HCT-116 colon 2.08% | KM12 colon -1.22%
